Compounds without any hit were thinned out: in the full panel of roughly 83,000, 20% have a hit.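 Treatment: one concentration, 48 hours, 96-well format. Scoring: percent growth, with anything below 10 considered active.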 Values without a mark were called inactive. The source made the active and inactive calls.
What was measured:
Test in all cases: NCI-60 one-dose screen, 48 h (100 = growth as untreated, 0 = no growth, -100 = all killed)
[1] = tested on: HCT-15 colon; conditions: 10 µM unless noted
[2] = tested on: HT29 colon; conditions: 10 µM unless noted
[3] = tested on: SNB-75 CNS; conditions: 10 µM unless noted
[4] = tested on: SNB-19 CNS; conditions: 10 µM unless noted
[5] = tested on: U251 CNS; conditions: 10 µM unless noted
[6] = tested on: PC-3 prostate; conditions: 10 µM unless noted
[7] = tested on: SK-MEL-5 melanoma; conditions: 10 µM unless noted
[8] = tested on: UACC-62 melanoma; conditions: 10 µM unless noted
[9] = tested on: SK-MEL-28 melanoma; conditions: 10 µM unless noted
[10] = tested on: LOX IMVI melanoma; conditions: 10 µM

Compound	growth [1]	growth [2]	growth [3]	growth [4]	growth [5]	growth [6]	growth [7]	growth [8]	growth [9]	growth [10]
COc1cc2c(c(OC)c1OC)C(=O)CC(c1cccc(NC(=O)[C@@H](N)CC(C)C)c1)O2 (stereo partly specified)	95.3%	108%	97.8%	91.2%	95.3%	97.2%	96.7%	96.8%	115%	
C=C1CCC2C3(C)COC(c4cccc(F)c4)OC3CCC2(C)C1C/C=C1/C(=O)OCC1O (stereo unspecified)	-23.6% (active)	-1.9% (active)	54.1%	30.1%	-90% (active)	-17.5% (active)	-19.3% (active)	2.91% (active)	-26.2% (active)	
COc1ccc2nc(Nc3cccc(NC(=O)c4ccc(CN5CCCN(C)CC5)c(C(F)(F)F)c4)c3)ccc2c1	-64.7% (active)	-69.7% (active)	-35.3% (active)	-76.4% (active)	1.47% (active)	-57% (active)	-69.2% (active)	-61.1% (active)	-74.9% (active)	
COc1cc2c(c(OC)c1OC)C(=O)CC(c1cccc(NC(=O)c3cc(NC(=O)[C@@H](N)CO)ccc3C)c1)O2 (stereo partly specified)	110%	102%	135%	109%	112%	107%	104%	109%	109%	
CC(=O)Nc1ccc(-n2cnc3cc(-c4ccc(O)cc4)ccc32)cc1C(F)(F)F	16.1%	26.3%	8.79% (active)	27.8%	18%	44.8%	5.35% (active)	21.1%	20.5%	
COc1cc2oc(-c3cccc(C(=O)Nc4cccc([N+](=O)[O-])c4)c3)cc(=O)c2c(OC)c1OC	58.1%	59.9%	-6.58% (active)	-4.16% (active)	23.8%	33.3%	43.4%	18.4%	25.3%	
C=C1CCC2C3(C)COC(c4cc(F)cc(F)c4)OC3CCC2(C)C1CC(O)C1=CCOC1=O (stereo unspecified)	7.8% (active)	27.2%	38.1%	88.6%	69.1%	25.8%	77.8%	68.8%	46.7%	
COc1cccc(-c2c(C#N)c(-c3ccc(Cl)cc3)nc3n[nH]c(-c4ccc(Cl)cc4)c23)c1	9.74% (active)	27.9%	56.3%	68.2%	48.5%	23.9%	30.9%	61.3%	73.6%	
CCCCOc1ccc(NC(=O)c2sc3nc(C)ccc3c2N)cc1	36.7%	40.2%	-17.3% (active)	0.979% (active)	0.73% (active)	36.8%	3.73% (active)	40%	50.7%	
COc1cc(/C=C/C(=O)c2nnn(-c3ccc(Cl)cc3)c2C)cc(OC)c1OC	12.4%	15.5%	22.5%	60.3%	17.3%	30.6%	21.5%	28.7%	46.9%	
Nc1nc(C(F)(F)F)cs1	104%	112%	91.7%	105%	103%	102%	104%	101%	110%	
CC1CCCCN1CCCNC(=O)N/C(N)=N/c1nc2ccccc2s1 (stereo unspecified)	-13.6% (active)	3.14% (active)	4.11% (active)	61.5%	40.8%	31.6%	-96.7% (active)	-84.2% (active)	-97% (active)	
C=CC[N+](C)(C)CCn1c2ccccc2c2nc3cc(C)c(C)cc3nc21	106%	105%	88.5%	19.2%	72.9%	97.4%	63.7%	97.1%	79.6%	
O=C(NNc1nc2cc(F)ccc2n2c(CN3CCCCC3)ccc12)c1cnccn1	-52.4% (active)	8.19% (active)	-9.76% (active)	-8.81% (active)	-84.8% (active)	-18.3% (active)		-35.2% (active)	-57.4% (active)	-69.7% (active)
CCN(CC)C(=O)N/C(N)=N/c1nc2ccccc2s1	54%	62.5%	63.9%	56.5%	66.9%	54.9%	-24.9% (active)	43.7%	75.4%	
COc1cc2c(c(OC)c1OC)C(=O)CC(c1cccc(NC(=O)c3cc([N+](=O)[O-])ccc3Cl)c1)O2 (stereo unspecified)	-0.987% (active)	23.2%	12.9%	52.6%	30.7%	42.7%	23.3%	45.2%	34.1%	
CC(C)c1ccc2c(N)c(C(=O)Nc3cccc(C(F)(F)F)c3)sc2n1	-0.908% (active)	29.2%	129%	87.3%	71.1%	73.7%	72.3%	92.5%	80.2%	
O=C1Nc2ccc([N+](=O)[O-])cc2C1=Nc1ccccc1	92.5%	122%	101%	96.6%	106%	94.4%		59.7%	108%	97.2%
O=C(COc1ccc(NC(=O)Nc2ccc(Cl)c(Cl)c2)cc1)N=Nc1c(O)[nH]c2ccccc12	56.1%	-45.9% (active)	-39.5% (active)	-24.5% (active)	-87.7% (active)	-44.6% (active)	25.2%	-56.5% (active)	-90.4% (active)	
COc1ccc(NC(=O)Cn2c(O)c(N=Nc3ccc(S(N)(=O)=O)cc3)c3ccccc32)cc1	79%	-2.87% (active)	59.7%	23%	-32.5% (active)	14.4%	62.3%	20.7%	26.7%	
CC(C)c1ccc2c(N)c(C(=O)Nc3ccc(C(F)(F)F)cn3)sc2n1	58.7%	69.5%	78.6%	71.5%	62.9%	44.7%	5.02% (active)	69.7%	77.3%	
CC(=O)Oc1ccccc1C(=O)[Se]CC(=O)Nc1cccc(C(F)(F)F)c1	-79.8% (active)	-38.7% (active)	-39.2% (active)	-78.5% (active)	-48.3% (active)	24.9%	-86.4% (active)	-56.7% (active)	-58.8% (active)	
O=C(/C=C/c1ccc(-c2ccccc2)cc1)c1nc2ccccc2n1Cc1ccc(Br)cc1	37.3%	41.6%	56.8%	57.8%	27.4%	48.2%	72.2%	50.2%	58.5%	
Clc1cccc(Cl)c1/C=C/c1cc(/C=C/c2ccc(Br)cc2)c2ccccc2n1	101%	105%	95.9%	92.5%	101%	96.2%	104%	83.5%	104%	
C[C@H]1CN(C(=O)c2ccc3c(NNC(=O)c4ccncn4)nc4cc(F)c(F)cc4n23)CCN1	28.4%	36.6%	65.3%	30.1%	15.5%	38.7%		6.69% (active)	31.1%	12.4%
COc1ccc(-c2nnc3ccc(N/N=C/c4ccc(O)cc4)nn23)cc1	26.7%	87.4%	53.6%	67.5%	67.6%	40.5%		58.8%	69.1%	-54.8% (active)
Nc1n[nH]c2cccc(C#Cc3cccc(NC(=O)c4cccc(Cl)c4)c3)c12	20%	37.8%	35.7%	55.2%	46.1%	20.5%		32.4%	42.5%	17.7%
CC(=O)Nc1ccc(-n2cnc3ccc(-c4ccc(O)cc4)cc32)cc1	52%	102%	56.5%	55.5%	37%	47.6%	54.6%	46.1%	44.3%	
COc1ccc2[nH]cc(-c3nnc(N)nc3-c3c[nH]c4ncc(Br)cc34)c2c1	90.8%	96.7%	93.5%	91%	76.1%	110%	91.1%	80.1%	98.9%	

From PubChem BioAssay (NCI)
